# Source: PubChem BioAssay (National Center for Advancing Translational Sciences (NCATS))
# p53ts 32C tox: qHTS Screen for Compounds that Selectively Target Cancer Cells with p53 Mutations: Cytotoxicity of p53ts Cells at the Permissive Temperature. AID 924, 2007. Potency, µM (top dose mostly 46.1 µM), without a hit: at the top dose activity change, negative = cytotoxicity, actives largely listed as cytotoxic. H1299-p53A138V at 32C, ATP luminescence viability, 24 h. hit rate 0.93% among 130,000;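 note: 0% = DMSO and -100% = full killing by reference compound; nearly all actives have a fitted effect of over 55% in size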
#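 ATP-content luminescence (ATPlite) read-out after 24 h compound exposure at 32C in H1299-p53A138V cells (600/well). Tested up to 46 uM. Normalized to DMSO (0%) and 100 uM tamoxifen (100% killing); Hill-fit AC50.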
# ALOX12 inhib: qHTS Assay for Inhibitors of 12-hLO (12-human lipoxygenase); Polyunsaturated fatty acid lipoxygenase ALOX12 (Homo sapiens), P18054; purified 12-hLO, xylenol orange hydroperoxide absorbance; Potency, µM (doses to about 57.1 µM), inactives show at the top dose activity change, negative = inhibition, actives largely listed as inhibitors; hit rate 0.12% among 150,000; note: nearly all actives have a fitted effect of over 55% in size
#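 Xylenol orange chromogenic assay: hydroperoxide from 12hLO oxidises Fe(II), giving red-shifted Fe(III)-XO absorbance. Conditions: 150 nM enzyme, 40 uM arachidonic acid, 25 mM Hepes pH 7.0, 0.01% Triton X-100, 30 min, room temperature.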
# HPGD inh: qHTS Assay for Inhibitors of HPGD (15-Hydroxyprostaglandin Dehydrogenase) | 15-hydroxyprostaglandin dehydrogenase [NAD(+)] (Homo sapiens), P15428 | purified HPGD, NADH fluorescence kinetic, PGE2 substrate | Potency, µM, inactives show at the top dose activity change, negative = inhibition, hits mostly inhibitors | hit rate 4.3% among 150,000 | AID 894, 2007; active = well fitted inhibition curve with a large enough effect, not every such curve was filed as active; inconclusive = small, poorly fitted or top-dose-only effect, or another doubt; inactive = no such curve, though single readings can be large or run the other way
# Target sequence (P15428 whole entry, looked up): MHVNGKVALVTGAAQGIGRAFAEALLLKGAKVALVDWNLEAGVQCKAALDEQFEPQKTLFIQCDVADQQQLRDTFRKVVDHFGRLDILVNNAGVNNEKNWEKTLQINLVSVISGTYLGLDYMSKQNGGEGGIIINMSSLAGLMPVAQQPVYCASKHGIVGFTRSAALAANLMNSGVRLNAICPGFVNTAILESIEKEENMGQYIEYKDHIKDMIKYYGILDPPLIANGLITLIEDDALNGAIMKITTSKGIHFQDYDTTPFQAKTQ
#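 20 nM HPGD preincubated 15 min at room temperature with compound in 50 mM Tris-HCl pH 8, 0.01% Tween 20. Started with 1 mM NAD+ and 30 uM prostaglandin E2; NADH fluorescence (360/450 nm) read 5 times over 30-s intervals, last minus first.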
# p53ts 39C kill: qHTS Screen for Compounds that Selectively Target Cancer Cells with p53 Mutations: Cytotoxicity of p53ts Cells at the Nonpermissive Temperature. H1299-p53A138V viability at 39C, ATP luminescence, 24 h. Potency, µM (series often up to 46.1 µM), for inactives: at the top dose activity change, negative = cell killing, actives largely listed as cytotoxic. hit rate 1.5% among 130,000. AID 902, 2007; note: nearly all actives have a fitted effect of over 55% in size
# An asterisk follows results filed as active; ? = inconclusive; . = not tested or not shown; ! = a repeat was not active; [ ] = another dose, or the depositor's remark. In the library only some 4.4% were active in any assay of this set; here they are far more common. Unless noted, calls come from the whole dose curve; as a rule, active = well fitted curve in the direction sought with a large enough effect; inconclusive = small, poorly fitted or top-dose-only effect, or another doubt; inactive = no such curve, though single readings can be large; an effect the other way counts as inactive or inconclusive. Unless noted, % is set by controls: 0 for no effect and ±100 for the full control effect; potency is the fitted concentration of half-maximal effect.
SMILES,p53ts 32C tox,ALOX12 inhib,HPGD inh,p53ts 39C kill
C[C@@H]1O[C@@H](O[C@H]2C[C@@H](O)[C@]3(CO)[C@@H]4[C@@H](O)C[C@]5(C)[C@H](C6=CC(=O)OC6)CC[C@@]5(O)[C@H]4CC[C@@]3(O)C2)[C@H](O)[C@H](O)[C@@H]1O,.,-3.1%,.,.
COc1cc(/C=C2\C(=O)NC(=O)N(c3ccccc3)C2=O)cc(OC)c1O,.,-5.1%,31.6µM*,.
O=C1NC(=O)N(c2ccc(Cl)cc2)C(=O)/C1=C\c1ccc(Sc2nc3ccccc3[nH]2)o1,.,-28.4%,10µM*,.
Cc1ccc(/C=C2/C(=O)NC(=O)N(CCc3ccc(F)cc3)C2=O)s1,.,-0.9%,7.08µM*,.
O=C(NCCc1ccc(Cl)cc1)c1ccc(Nc2nc3ccccc3n3nnnc23)cc1,?,.,.,7.94µM*
CN(C)c1ccc(/C=C2/C(=O)NC(=O)N(CCc3ccc(F)cc3)C2=O)cc1,.,-15.1%,10µM*,.
CCC(=NCc1ccco1)c1c(O)n(C2CCCCC2)c(=O)[nH]c1=O,12.1%,-6.1%,-12.3%,7.7%
CCC(=Nc1ccc(OC)cc1OC)c1c(O)n(C2CCCCC2)c(=O)[nH]c1=O,26.0%,-29.2%,28.2µM*,41.4%
[Cl][Pd][Cl].[S-]C1=C2N=CN[C-]2[NH+]=C[N-]1.[S-]c1ncnc2[nH]cnc12,.,.,0.6%,.
Cc1ccc(-c2cn3c(=S)[nH]nc3s2)cc1,-3.0%,?,28.2µM*,-2.7%
Cc1nc2cc(C(F)(F)F)ccc2n1C1CCN(Cc2nnnn2Cc2ccc3c(c2)OCO3)CC1,-21.5%,-25.9%,-11.5%,20µM*
CCCCC/C=C\C/C=C\C/C=C\C/C=C\CCCC(=O)Nc1ccc(O)cc1C,.,-2.5%[0.00818 µM],?,.
[Cl-].[Cl-].[Hg+2],.,5.01µM*,0.1µM*,25.1µM*
CC(N=Cc1c(O)[nH]c(=O)[nH]c1=O)c1ccccc1 (stereo unspecified),-2.0%,-3.0%,28.2µM*,8.5%
CC(C)c1ccc(N2C(=O)NC(=O)/C(=C/c3cnc(-c4ccccc4)nc3)C2=O)cc1,.,-27.1%,12.6µM*,15.3%
Cc1ccc(/C=C2/C(=O)NC(=O)N(CC3CCCO3)C2=O)s1 (stereo unspecified),.,-3.2%,14.1µM*,.
CCCCC/C=C\C/C=C\C/C=C\C/C=C\CCCC(=O)NCC(=O)O,1.4%,3.5%[0.00818 µM],28.2µM*!,16.3%
Cc1oc(-c2ccccc2Cl)nc1CN1C(=O)CN=C(c2ccccc2)c2cc(Cl)ccc21,-4.4%,.,.,-8.0%
C[C@@H](Cc1cccc(C(F)(F)F)c1)NCCCc1ccccc1,-5.0%,-13.0%,-6.6%,25.1µM*
Oc1ccc2c3c1O[C@H]1c4[nH]c5ccccc5c4C[C@]4(O)[C@H](C2)N(CC2CC2)CC[C@@]314,-9.4%,-2.7%,-6.8%,?
O=[N+]([O-])/C=C/c1c(OCc2ccccc2)ccc2ccccc12,.,-3.2%,15.8µM*,.
CC(=O)C1C2c3ccccc3OC1(C)N=c1s/c(=C/c3cn(C)nc3C)c(=O)n12 (stereo unspecified),-1.3%,-9.1%,28.2µM*,-10.9%
O=C(c1ccccc1)c1ccc2nc(N3CCN(c4ccc(F)cc4)CC3)c3nncn3c2c1,-11.1%,.,.,?
Nc1ncnc2c1ncn2[C@@H]1O[C@@H](COP(=O)(O)CP(=O)(O)OP(=O)(O)O)[C@H](O)[C@@H]1O,-23.1%,-3.2%,.,-10.9%
C=CCN1C(=O)NC(=O)/C(=C/c2ccc(OC)c(CSc3ccccn3)c2)C1=O,.,4.3%,28.2µM*,.
SMILES,p53ts 32C tox,ALOX12 inhib,HPGD inh,p53ts 39C kill
CC(=O)Nc1ccccc1C(=O)OCc1ccc(C(=O)c2ccccc2)cc1,.,0.4%,25.1µM*,.
CC(=O)Nc1ccccc1C(=O)OCC(=O)c1ccc2ccccc2c1,.,-27.5%,?,.
CCOc1ccc(N2C(=O)NC(=O)/C(=C\c3ccc(N4CCCCC4)o3)C2=O)cc1,.,-1.5%,.,.
Cc1ccc(-n2c(C)cc(/C=C3/C(=O)NC(=O)N(Cc4ccco4)C3=O)c2C)cc1,.,-3.7%,?,-5.1%
CSc1ncc(/C=C2/C(=O)NC(=O)N(C)C2=O)cn1,.,-11.2%,-26.8%,.
CS(=O)(=O)O[C@H]1CN2CCC1CC2,1.5%[9.22 µM],-4.1%[11.4 µM],-0.6%,-3.2%[9.22 µM]
Cc1oc(-c2cccc(Cl)c2)nc1CN1CCC(C(=O)NCCCN2CCN(c3cccc(Cl)c3)CC2)CC1,-17.3%,.,.,10µM*
Cc1ccc(S(=O)(=O)CC(C)(O)C(=O)Nc2cccc(C(F)(F)F)c2)cc1 (stereo unspecified),.,-4.1%,-3.3%,.
Cc1cc(/C=C2\C(=O)NC(=O)N(Cc3ccccc3)C2=O)c(C)n1-c1ccc(Cl)c(C(=O)O)c1,.,-19.3%,17.8µM*,.
CCCCC/C=C\C/C=C\C/C=C\C/C=C\CCCC(=O)Nc1ccc(O)cc1,?,-19.8%,35.5µM*,?
Cc1ccc(/C=C2\C(=O)NC(=O)N(CCc3ccc(F)cc3)C2=O)o1,-21.3%,-20.5%,3.55µM*,9.4%
COc1ccc(Nc2ncc(C(=O)N3CCC4(CC3)OCCO4)c3ccccc23)cc1,7.9%,2.0%,22.4µM*,-6.3%
COC(=O)C1C2c3ccccc3OC1(C)N=c1s/c(=C/c3cnn(C)c3)c(=O)n12 (stereo unspecified),2.6%,-0.1%,-22.6%,-10.3%
O=C(Cn1c(=O)n(Cc2ccccc2)c(=O)c2sc3ccccc3c21)NCc1ccccc1Cl,12.6µM*,.,.,31.6µM*
CCCCN1C(=O)NC(=O)/C(=C/c2cnc(SC)nc2)C1=O,.,-23.3%,20µM*,.
N=C1c2ccccc2CN1NC(=O)c1ccc(Cl)cc1,.,2.2%,-14.4%,.
CCOC(=O)c1cccc(NC(=O)c2cnc(N3CCCCC3)c3ccccc23)c1,0.3%,.,.,?
CSc1ncc(/C=C2/C(=O)NC(=O)N(c3ccc(C(C)C)cc3)C2=O)cn1,.,-12.1%,?,.
O=C(NCc1ccc(Cl)cc1)C(=O)NCC(c1cccnc1)N1CCN(c2ccccc2)CC1 (stereo unspecified),-14.1%,.,.,18.9%
Oc1ccc2c3c1O[C@H]1c4c(c5ccccc5n4Cc4ccccc4)C[C@]4(O)[C@H](C2)N(CC2CC2)CC[C@@]314,?,-9.5%,-5.6%,31.6µM*
Cc1c([C@@H](C)[C@H]2NC[C@H](C)C[C@@H]2O)ccc2c1C[C@@H]1[C@H]2CC=C2C[C@@H](O)CC[C@@]21C,4.8%[9.22 µM],0.7%[11.4 µM],.,11.2%[9.22 µM]
NS(=O)(=O)C[C-]1C=C[CH]([Sb-]([Cl])([Cl])([Cl])([Cl])[Cl])C=C1.c1ccncc1 (stereo unspecified),4.0%[9.22 µM],2.0%[11.4 µM],-9.8%,18.8%[9.22 µM]
CC(O)(CS(=O)(=O)c1ccccc1)C(=O)Nc1cccc(C(F)(F)F)c1 (stereo unspecified),.,2.7%,0.0018µM*,.
CN1C(=O)/C(=C\c2ccc(N3CCCCC3)o2)C(=O)NC1=S,.,-0.4%,-18.3%,.
